# Compound activity from PubChem BioAssay.
# HP1b chromo inh = blocks HP1-beta chromodomain binding to methylated histone tails; AlphaScreen HP1-beta / biotin-H3K9me3 peptide binding; Potency, µM (series often up to 114 µM), for the others: at the top dose activity change, negative = inhibition, hits mostly inhibitors; actives 0.56% (n = 390,000); also: potency is read from the fitted curve at half-maximal effect; nearly all actives have a fitted effect of over 70% in size
#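 Compound inhibition of the preformed complex between 50 nM HP1-beta and 50 nM biotinylated H3K9me3 peptide was read by AlphaScreen. Buffer was PBS pH 7.4 with 0.01% Tween-20. Incubations ran 30 min at room temperature, with 10 ug/mL donor/acceptor beads.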
# BAZ2B inh = inhibitors of human BAZ2B bromodomain; actives 4.4% (n = 360,000); Q9UIF8; AID 504333; Potency, µM (series often up to 114 µM), without a hit: at the highest dose activity change, negative = inhibition, most hits filed as inhibitors; AlphaScreen BAZ2B-H3K14Ac peptide displacement; also: potency is read from the fitted curve at half-maximal effect; % is scaled to controls: 0 for no effect and ±100 for the full control effect; nearly all actives have a fitted effect of over 60% in size
#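 In this displacement format the biotinylated H3(5-23) peptide acetylated at Lys14 serves as ligand at 50 nM, with BAZ2B at 50 nM in PBS pH 7.4 containing 0.01% Tween-20. Donor and acceptor beads are 10 ug/mL final.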
# TDP1 block = inhibitors of human tyrosyl-DNA phosphodiesterase TDP1 | recombinant TDP1, AlphaScreen DNA substrate cleavage | Potency, µM (doses to about 130 µM), for the others: at the top dose activity change, negative = inhibition, hits mostly inhibitors | actives 0.28% (n = 350,000); also: potency is read from the fitted curve at half-maximal effect; % is scaled to controls: 0 for no effect and ±100 for the full control effect; nearly all actives have a fitted effect of over 40% in size
#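 Recombinant E. coli-expressed Tdp1 (1 nM) preincubated with compound 15 min at RT, then 5'-biotin/3'-phosphotyrosine-FITC DNA substrate (15 nM) added for 5 min. AlphaScreen beads (10 ug/ml) added, 10 min RT; tyrosine-FITC cleavage read as signal loss.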
# CtBP-E1A inh = blocks the CtBP interaction with E1A | AlphaScreen GST-E1A/His-CtBP binding, 1536-well; stronger effect = lower value | activity change, % (no concentration beside the values) | actives 0.49% (n = 340,000) | AID 651724; in the data active = activity change below about -65%; inconclusive = mostly about -30% to -63%; also: % is scaled to controls: 0 for no effect and ±100 for the full control effect
#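 AlphaScreen with 125 nM GST-E1A and 125 nM His-CtBP (5X stocks) in Tris pH 8.0, 300 mM NaCl, BSA, Tween 20, TCEP. Compounds preincubated 2 h at 37 deg C, then glutathione donor/nickel acceptor beads added for 1 h at 37 deg C in dark.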
# Six1-Eya2 inh = inhibitors of human Six1/Eya2 interaction | Q15475+O00167 | AlphaScreen GST-Six1/His-Eya2 binding, biochemical; stronger effect = lower value | activity change, % (test concentration not listed) | actives 0.56% (n = 360,000); in the data active = activity change below about -65%; inconclusive = mostly about -30% to -63%; also: % is scaled to controls: 0 for no effect and ±100 for the full control effect
#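 GST-Six1 + His-Eya2 (5X stock: 250/500 nM); Tris pH 8.0, 300 mM NaCl, 0.05% BSA, 0.02% Tween 20; GSH donor/Ni acceptor beads; 1 h 37 °C dark; AlphaScreen readout.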
# JMJD2A Tudor = JMJD2A Tudor domain (human) inhibition | O75164 | AlphaScreen JMJD2A-Tudor / H3K4me3 peptide binding | Potency, µM (doses to about 114 µM), for the others: at the highest dose activity change, negative = inhibition, actives largely listed as inhibitors | actives 4.4% (n = 390,000) | AID 504339; also: potency is read from the fitted curve at half-maximal effect; % is scaled to controls: 0 for no effect and ±100 for the full control effect; nearly all actives have a fitted effect of over 50% in size
# Target sequence (O75164 whole entry, looked up, the tested form may be a part): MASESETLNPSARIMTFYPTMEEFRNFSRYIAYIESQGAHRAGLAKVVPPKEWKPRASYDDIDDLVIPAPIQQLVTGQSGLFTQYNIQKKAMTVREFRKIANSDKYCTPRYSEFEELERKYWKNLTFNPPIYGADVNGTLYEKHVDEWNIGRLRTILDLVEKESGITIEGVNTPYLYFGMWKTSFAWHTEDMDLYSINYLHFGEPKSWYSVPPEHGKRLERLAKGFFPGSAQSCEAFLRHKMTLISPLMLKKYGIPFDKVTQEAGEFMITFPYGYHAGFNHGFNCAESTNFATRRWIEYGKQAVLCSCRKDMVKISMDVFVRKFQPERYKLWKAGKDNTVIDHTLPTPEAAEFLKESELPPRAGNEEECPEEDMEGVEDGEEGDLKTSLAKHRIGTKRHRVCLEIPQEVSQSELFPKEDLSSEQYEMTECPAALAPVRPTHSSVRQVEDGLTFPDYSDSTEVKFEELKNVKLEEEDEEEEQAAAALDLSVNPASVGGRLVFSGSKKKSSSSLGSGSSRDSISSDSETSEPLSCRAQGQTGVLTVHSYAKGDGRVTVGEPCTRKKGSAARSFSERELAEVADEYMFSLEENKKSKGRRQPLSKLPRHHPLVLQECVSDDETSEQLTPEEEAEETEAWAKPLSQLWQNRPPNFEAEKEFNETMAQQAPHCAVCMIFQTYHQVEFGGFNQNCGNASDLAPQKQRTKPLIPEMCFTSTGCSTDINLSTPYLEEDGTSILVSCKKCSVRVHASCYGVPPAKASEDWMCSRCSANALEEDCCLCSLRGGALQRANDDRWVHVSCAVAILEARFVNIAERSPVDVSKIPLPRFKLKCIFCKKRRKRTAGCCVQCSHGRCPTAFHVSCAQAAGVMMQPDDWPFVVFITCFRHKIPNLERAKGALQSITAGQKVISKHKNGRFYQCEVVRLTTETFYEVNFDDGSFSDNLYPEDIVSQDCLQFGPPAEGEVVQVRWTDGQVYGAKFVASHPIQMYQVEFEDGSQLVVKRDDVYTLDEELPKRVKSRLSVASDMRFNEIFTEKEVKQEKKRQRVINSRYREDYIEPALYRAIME
# The depositor's hits bear a star; ? = inconclusive; . = not tested or not shown; [ ] = another dose, or the depositor's remark. Rows were chosen to be rich in hits. Some 5.3% of all compounds tested hit in one or more screens of this group. Unless noted, calls follow the shape of the dose curve; as a rule, active = well fitted inhibition curve with a large enough effect; inconclusive = small, poorly fitted or top-dose-only effect; inactive = no such curve, though single readings can be large or run the other way.
SMILES,HP1b chromo inh,BAZ2B inh,TDP1 block,CtBP-E1A inh,Six1-Eya2 inh,JMJD2A Tudor
O=c1c(C(c2ccc(O)cc2)c2c(O)nc3n(c2=O)CCS3)c(O)nc2n1CCS2,8%,?,?,-9,-1,45µM*
COc1ccc(OC)c([N+](=O)[O-])c1C(N)=O,?,50µM*,.,-4,-11,50µM*
Cc1ccc(Cn2c(SCC(=O)C(C)(C)C)nc3ccsc3c2=O)cc1,33%,-8%,-8%,.,.,-9%
Cc1nc(CNS(=O)(=O)c2cccc(F)c2)cs1,26%,-35%,-6%,4,2,-21%
COC(=O)C(CCSC)NC(=O)C1CCN(c2ncnc3c2nc2n3CCCCC2)CC1 (stereo not drawn),16%,4%,-4%,.,.,4%
COc1ccc(C)cc1Nc1nc2cc(Cl)c(Cl)cc2nc1-n1nc(C)cc1C,34%,1%,-4%[12.3 µM],.,.,-3%
COc1cc(C2C(C#N)=C(N)Oc3c2oc(CO)cc3=O)cc(OC)c1OC (stereo not drawn),-13%,1%,3%,-2,-11,7.1µM*
O=C(NCCCN1CCOCC1)c1sc2cc([N+](=O)[O-])ccc2c1Cl,?,-32%,-5%,-4,-7,79µM*
COc1cc(/C=N/NC(=O)c2cc(-c3cccn3C)n[nH]2)cc(OC)c1OC,-32%,40µM*,7%,-75*,-67*,?
Cc1cccc(CSc2nnc(-c3ccccn3)n2N)c1,25%,35µM*,1%,-20,-17,50µM*
C/C(=N\Nc1nc2ccccc2[nH]1)c1cc2ccccc2o1,?,?,8%,-18,-6,45µM*
COc1cccc(C(=O)Oc2c(CN3CCOCC3)cc(Cl)c3cccnc23)c1,33%,45µM*,7%,-91*,-88*,50µM*
C=CCn1c(CNS(=O)(=O)c2ccc(F)cc2)n[nH]c1=S,51%,-3%,0%,8,10,13µM*
CC12COC3(P(=O)(c4ccccc4)c4ccccc4)CC1CCC23CP(=O)(c1ccccc1)c1ccccc1 (stereo not drawn),9%,71µM*,8%,-1,-17,-23%
Cc1cc(C(=O)N/N=C/c2cc([N+](=O)[O-])ccc2O)c2ccccc2n1,25%,18µM*,11%,19,-92*,25µM*
CCCCn1c(-c2ccc(S(=O)(=O)N3CCOCC3)cc2)csc1=Nc1ccccc1,?,?,4%[12.3 µM],.,.,?
C=CCOC(=O)C(C(C)=O)C(NC(=O)OC)c1ccco1 (stereo not drawn),.,.,7%[21 µM],.,.,.
Cc1ccc(NC(=O)c2oc3ccc(S(=O)(=O)N(C)C4CCCCC4)cc3c2C)cc1Cl,10%,1%,0%,.,.,-14%
COc1ccc(-c2ccc(N(C)C)cc2)cc1C1C2C=CCC(C)C2C(=O)N1Cc1ccccc1 (stereo not drawn),-24%,.,24%,.,.,7.1µM*
O=C(Cc1ccc(Br)cc1)Nc1ncc([N+](=O)[O-])s1,2%,50µM*,-6%,.,1,-26%
CCc1ccc(Nc2nc3ccccc3nc2NS(=O)(=O)c2ccccc2)cc1,56%,3%,.,.,.,1%
O=S(=O)(c1ccc2c(c1)OCCO2)N1CCN(S(=O)(=O)c2cc(F)c(F)cc2F)CC1,.,.,0%,.,.,0%
COc1cc(C(CCN2CCCC(C)C2)c2c(OC)cc(OC)c3c2OC(=O)CC3c2ccc(N(C)C)cc2)cc(OC)c1OC (stereo not drawn),?,14µM*,22%,-20,?,16µM*
COc1ccccc1N1CCN(C(=O)c2cn(C)c3ccc(S(=O)(=O)N(C)C4CCCCC4)cc3c2=O)CC1,32%,.,-2%,.,.,4%
Cc1ccc2nc(-c3ccncc3)c(Nc3ccccc3C)n2c1,20%,-11%,-2%,.,.,-17%
SMILES,HP1b chromo inh,BAZ2B inh,TDP1 block,CtBP-E1A inh,Six1-Eya2 inh,JMJD2A Tudor
Cc1ccc(-c2csc(=Nc3cccnc3)n2CCCn2ccnc2)cc1C,?,13µM*,8%,?,-20,?
CS(=O)(=O)N1N=C(c2ccco2)CC1c1ccccc1Cl (stereo not drawn),27%,-35%,.,2,2,-21%
CCOc1cccc(NC(=O)/C(C#N)=C\c2cccnc2)c1,26%,?,-7%,-17,-2,-6%
COc1ccc(OC(=O)c2nc(SCc3ccccc3F)ncc2Cl)cc1,46%,30%,-5%,.,.,8%
CCOc1ccc(C2C(=O)N(C3CCCCC3)CC(=O)N2C2CCCC2)cc1OC (stereo not drawn),19%,-5%,5%,.,.,-3%
Cc1ccc(O)c(NC(=O)c2noc3c2CCCC3)c1,12%,0%,0%,.,.,-13%
Cc1nc(-c2ccc(S(=O)(=O)NCc3ccc(OC(C)C)cc3)cc2)co1,19%[57 µM],1%,9%,.,.,-13%
O=C(O)C(Cc1c[nH]c2ccccc12)NS(=O)(=O)c1ccc(Br)cc1 (stereo not drawn),?,-21%,.,4,4,28µM*
COc1cc2[nH]c(=S)nc(NCCC(C)C)c2cc1OC,0%,?,5%,-89*,-87*,25µM*
CC(C)c1ccc(S(=O)(=O)NCc2ccc3c(c2)CCN3C(=O)c2ccccc2)cc1,20%[57 µM],2%,5%,.,.,-18%
CN(C)c1ccc(C(CNS(=O)(=O)c2ccc(Br)cc2)N2CCCC2)cc1 (stereo not drawn),?,35µM*,4%,.,.,45µM*
CCCS(=O)(=O)c1c(S(=O)(=O)CCC)c2cc(CC)ccn2c1C(=O)c1ccc(Cl)cc1,30%,-3%,.,.,.,-23%
CC(=O)Nc1ccc(OCc2cccc(C3Nc4ccccc4C(=O)N3Cc3ccco3)c2)cc1 (stereo not drawn),.,.,0%,.,.,89µM*
CC1CCCN(S(=O)(=O)c2ccc3[nH]c4c(c3c2)CCCC4)C1 (stereo not drawn),?,25µM*,7%,-19,-15,?
CS(=O)(=O)c1cccc(-c2nnc(NC(=O)c3ccc4ncsc4c3)o2)c1,27%,4%,.,-16,-4,?
COc1ccc(C)cc1NS(=O)(=O)c1cnc(N)nc1,31%[57 µM],-26%,7%,.,.,5%
COc1ccc(N2CC(NC(=O)C3CC3)CC2=O)cc1 (stereo not drawn),-11%,-5%,0%,.,.,-8%
CCN(CC)c1ccc(NC(=O)CCCOc2cccc(C)c2)cc1,?,1%,6%,?,?,10µM*
Cc1cc(Br)ccc1NC(=O)CCNS(=O)(=O)c1cccc2nonc12,14%,1%,9%,.,.,-19%
O=C1C=CC(=O)c2c(O)c(N3CCN(CCOCCO)CC3)c(Br)c(O)c21,8.9µM*,.,.,-26,-69*,56µM*
